Assay outcomes: PubChem, National Center for Advancing Translational Sciences (NCATS)
PLK1 PBD inh: inhibitors of human PLK1 polo-box domain binding. Plk1 PBD binding of FITC phosphopeptide, fluorescence polarization. Potency, µM, inactives show max response, negative = inhibition, hits mostly inhibitors. actives 2.8% (n = 360,000); note: potency is the fitted concentration of half-maximal effect; series mostly up to about 57 µM; nearly all actives have a fitted effect of over 65% in size
PI5P4K alpha inh: blocks human PI5P4K alpha kinase activity; P48426; actives 1.2% (n = 330,000); PI5P4Kalpha enzyme, ADP-Glo luminescence, 60 min; hits give low values; max response, %; active = max response of -50% or lower; inconclusive = between -30% and -50%; inactive = -30% or higher; note: value at the top dose of about 77 µM
Target sequence (P48426 whole entry, looked up): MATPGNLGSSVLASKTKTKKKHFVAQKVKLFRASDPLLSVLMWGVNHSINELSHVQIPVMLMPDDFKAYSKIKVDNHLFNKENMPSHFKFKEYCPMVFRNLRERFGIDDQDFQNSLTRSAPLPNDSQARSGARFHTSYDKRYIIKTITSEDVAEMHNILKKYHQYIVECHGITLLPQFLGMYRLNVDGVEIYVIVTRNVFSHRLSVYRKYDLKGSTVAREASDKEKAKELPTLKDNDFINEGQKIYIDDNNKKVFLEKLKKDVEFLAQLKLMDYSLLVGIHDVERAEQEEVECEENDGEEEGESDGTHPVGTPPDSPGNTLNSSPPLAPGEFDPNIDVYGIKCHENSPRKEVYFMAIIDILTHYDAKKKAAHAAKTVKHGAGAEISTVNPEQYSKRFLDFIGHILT
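qHTS, 1536-well: enzyme/substrate mix, compound by pin tool, 5 microM ATP final; RT 60 min; ADP-Glo reagents 1 (45 min) then 2 (30 min); luminescence.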
WRN inhibitor: blocks human WRN helicase; Q14191; WRN helicase unwinding, fluorescent forked duplex, kinetic; Potency, µM (titrated, usually from 114 µM), inactives show at the top dose activity change, negative = inhibition, most hits filed as inhibitors; actives 0.46% (n = 360,000); note: potency is the fitted concentration of half-maximal effect; nearly all actives have a fitted effect of over 55% in size
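Kinetic red-fluorescence monitoring (525/598 nm) tracks WRN helicase activity after 100 nM fluorophore-quencher forked duplex and 2 mM ATP are added to 20 nM enzyme pretreated 15 min at room temperature with compound.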
USP2a block: inhibitors of human ubiquitin-specific protease USP2a; AID 463254; USP2 core, Ub-CHOP2 coupled fluorogenic reporter, 485/531; O75604; Potency, µM (series often up to 38.3 µM), for inactives: at the top dose activity change, negative = inhibition, usual class: inhibitors; actives 0.01% (n = 330,000);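 note: potency is the fitted concentration of half-maximal effect; plate controls were DMSO wells for no effect and full inhibition by NEM control for full effect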
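USP2 core (10nM final) preincubated 30min RT with compound in 20mM Tris-HCl pH 8.0, 2mM CaCl2, 2mM beta-mercaptoethanol, 0.05% CHAPS; 25nM Ub-CHOP2 plus 25nM reporter substrate added, fluorescence (Ex485/Em531) read after 60min.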
USP1 inh: blocks the human USP1/UAF1 deubiquitinase complex; Potency, µM (doses to about 57.1 µM), inactives show top-dose activity change, negative = inhibition, usual class: inhibitors; O94782; actives 0.23% (n = 390,000); recombinant USP1/UAF1, Ub-Rhodamine cleavage fluorescence; AID 743255; note: potency is the fitted concentration of half-maximal effect; nearly all actives have a fitted effect of over 60% in size
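USP1/UAF1 complex at 1 nM was preincubated with compound for 15 min at room temperature, then Ub-Rho substrate (150nM final) was added. Fluorescence (480/540 nm) was read kinetically, 6 reads every 60 seconds.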
Numbers without * were called inactive; ? = inconclusive; . = no result shown; + = active, no number; [ ] = another dose, or the depositor's remark. Sampled rows, rich in hits. Any-hit rate of the full collection: about 3.3%. Unless noted, calls come from the whole dose curve; as a rule, active = well fitted curve in the direction sought with a large enough effect; inconclusive = small, poorly fitted or top-dose-only effect, or another doubt; inactive = no such curve, though single readings can be large; an effect the other way counts as inactive or inconclusive. Unless noted, % is set by controls: 0 for no effect and ±100 for the full control effect.

SMILES	PLK1 PBD inh	PI5P4K alpha inh	WRN inhibitor	USP2a block	USP1 inh
O=C1S/C(=C/c2ccc(N3CCOCC3)o2)C(=O)N1Cc1ccc(F)cc1	36%	-7	-7%	1%	14µM*
Cc1cccc(-n2c3nc(=O)[nH]c(=O)c-3cc3cc([N+](=O)[O-])ccc32)c1	11µM*	11	-35%	1%	?
CCS(=O)(=O)N1CCc2cc(C(=O)N3CCN(c4ccccc4)CC3)ccc21	.	.	.	.	-10%
Cc1ccc2nc3cc([N+](=O)[O-])cc([N+](=O)[O-])c3cc2c1	0.95µM*	-2	-9%	8%	-29%
Cn1cnnc1SCC(=O)Nc1ncc([N+](=O)[O-])s1	?	-50*	40µM*	-2%	-9%
CCCCN(CCCC)S(=O)(=O)c1ccc(N2CCCC2=O)c([N+](=O)[O-])c1	15µM*	-5	7%	.	-20%
CC(=O)Nc1ccccc1O	-6%	0	1%	4%	-23%
CCc1cccc(CC)c1NC(=O)C(Cc1ccccc1)NS(=O)(=O)c1cccc2nsnc12 (centres undefined)	.	.	.	.	-7%
CC(=O)Nc1ccc(NS(=O)(=O)c2ccc(Cl)s2)cc1	11%	1	-7%	3%	-20%
COc1ccc(-c2cc3c(=O)n(CC(=O)Nc4cc(C)ccc4C)ccn3n2)cc1	.	.	.	.	-11%
CCS(=O)(=O)Nc1cccc(-c2nc3cccnc3s2)c1	-9%	-2	-1%	3%	-23%
Cc1ccc2nc(/C(C#N)=C/c3ccc(O)c(O)c3)[nH]c2c1	?	-69*	45µM*	7%	-11%
CO/N=C\CC(=O)Nc1ccc(Cl)cc1Cl	21µM*	-20	-6%	-2%	-3%
Nc1c(/C=C2/C=CC(=O)C(O)=C2)c(=O)nc2sc(CC(=O)N3CCCC3)nn12	3%	-56*	40µM*	3%	-20%
Cc1ccc(OCc2cc(=O)n3cc(C)sc3n2)c(C)c1	.	.	.	.	-6%
Cc1cccc(OC(=O)Cn2c(C(F)(F)F)nc3ccccc32)c1	21µM*	0	1%	2%	-23%
O=C(Oc1ccc2ccc(=O)oc2c1)C1CCCCC1	-15%	-5	1%	1%	-2%
COc1ccc(C(=O)CSC#N)cc1OC	24µM*	3	-9%	0%	-4%
CCOC(=O)c1ccc2c(c1)N(Cc1ccc(F)cc1Cl)C(=O)c1ccccc1S2	.	.	.	.	-9%
CC(C)(C)[C@@H]1CCC(=O)N(CC[C@H](Sc2ccccc2)c2ccccc2)CC1	-14%	4	-3%	0%	15%
COC(=O)c1c(NC(=O)C2CC2)sc(C(=O)Nc2ccccc2)c1C	27µM*	1	-6%	10%	-24%
Cc1cc(C)c2c(=O)n(CC(=O)Nc3ccc(Br)c(C)c3)sc2n1	3µM*	-62*	3%	1%	0%
O=C(NCc1ccc(F)cc1)c1ccc2c(c1)nc1n2CCCCC1	.	.	.	.	-6%
COc1ccc(CC(=O)n2[nH]c(=O)c3ccccc3c2=O)cc1OC	-3%	2	5%	-3%	-2%
CCOc1cc(C(=O)N2CC(=O)Nc3ccc(C)cc3C2c2ccccc2)cc(OCC)c1OCC (centres undefined)	.	.	.	.	2%
SMILES	PLK1 PBD inh	PI5P4K alpha inh	WRN inhibitor	USP2a block	USP1 inh
CC(C)n1ncc2c(C(=O)O)cc(C3CC3)nc21	30µM*	-8	-3%	7%	-22%
CN(CCO)c1ccc(C=NNc2ccc([N+](=O)[O-])cc2S(=O)(=O)Nc2ccccc2C(=O)O)cc1	21µM*	-55*	45µM*	-5%	-20%
Nc1c(Br)cc2c([nH]c(=O)c3ccccc32)c1Br	-4%	-66*	-28%	.	-6%
O=C(c1ccco1)n1c(=S)nc2ccccn21	25µM*	.	-3%	-3%	-19%
CC(C)CNC(=O)c1cccc(NC(=O)C(C)Oc2ccccc2)c1 (centres undefined)	27µM*	-1	7%[57.1 µM]	2%	-4%
COc1ccccc1/C=C/C=N/NC(=O)c1ccc(=O)n(C)c1	30µM*	1	-23%	3%	0%
CCOC(=O)Cc1csc(NC(=O)Cc2ccccc2)n1	-13%	9	-3%	0%	-8%
CN(C1CCCCC1)S(=O)(=O)c1ccc(F)c(C(=O)Nc2ccc(C(F)(F)F)cc2)c1	.	.	.	.	-21%
O=C(CNC(=O)c1nc[nH]c1C(=O)N1CCc2ccccc2C1)OCc1ccccc1	19µM*	3	-3%	0%	16%
N#Cc1ccsc1NC(=O)COC(=O)C1=NNC(=O)CC1	-29%	-82*	?	0%	-22%
COc1ccc(NC(=O)CN(C)C(=O)c2cc3c(s2)CCCCC3)cc1	3%	-8	-10%	0%	1%
Cc1ccc(OCC(=O)Nc2nonc2-c2ccc(C)c(C)c2)cc1C	.	.	.	.	-38%
N#CC1=C(N)Oc2n[nH]c(-c3cccnc3)c2C1c1cc(F)ccc1F (centres undefined)	-16%	-54*	-12%	1%	-15%
CCCCCn1c(SCCN2CCOCC2)nc2c1c(=O)[nH]c(=O)n2C	30µM*	-1	-1%	3%	3%
CCC(=O)NC1=C(NC(C)c2ccccc2)C(=O)c2ccccc2C1=O (centres undefined)	-2%	3	4%	-8%	-22%
COc1cc2nc(Nc3cccc(F)c3)nc(N)c2cc1OC	-1%	-15	-19%	1%	-10%
COc1ccccc1OCC(=O)N/N=C(\C)c1ccc2ccccc2c1	-1%	-68*	-4%	.	-13%
CCCc1nn2c(=O)cc(COC(=O)c3cccc(NC(=O)c4ccc(OCC)cc4)c3)nc2s1	.	.	.	.	-17%
CCOC(=O)CSc1nc2c(c(=O)[nH]c(=O)n2C)n1CCc1ccccc1	1%	5	0%	0%	-18%
Cc1ccc(-c2nnc3ccccc3c2C(=O)Nc2cccc(C(F)(F)F)c2)cc1	.	.	.	.	-25%
COc1ccc(C)cc1-n1nnnc1SC/C(O)=C(\C#N)c1nc2ccccc2[nH]1	-9%	?	-14%	0%	-6%
Nc1cccc2c1C(=O)N(C(=O)c1cccc(S(=O)(=O)N3CCCCCC3)c1)C2=O	3.2µM*	-24	4%	4%	-11%
COC(=O)CSc1nc2sc3c(c2c(=O)n1-c1ccc(C)cc1)CC(C(C)C)OC3 (centres undefined)	.	.	.	.	+
Cc1cc(Nc2cccc(Br)c2)n2c(nc3ccccc32)c1C#N	.	.	.	.	-17%
Cc1nn(C)c2c1c(C(F)(F)F)cc(=O)n2C(C)C(=O)N1CCN(c2ccccc2)CC1 (centres undefined)	.	.	.	.	-29%
O=C(NCC1CCCO1)c1ccc(C(=O)NCC2CCCO2)cc1 (centres undefined)	-8%	9	2%	1%	-25%
